Results on 15 molecules are retold here after PubChem BioAssay (NCI).

Structures are written as SMILES. About 83,000 compounds went through this panel and 20% of them were active in at least one assay; those are over-represented in the sample as a whole.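 Testing used 96-well plates and a 48-hour single-concentration exposure. Example: -40 means 40% of the starting cells died.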 Values without a mark were called inactive. The source made the active and inactive calls. The calls were made as follows: active = growth percent below 10; inactive = the rest.

What all share (experiment): NCI-60 one-dose screen, 48 h (100 = growth as untreated, 0 = no growth, -100 = all killed)
Common to all, as to conditions: 10 µM unless noted

For assay [1], the system named is NCI-H23 lung.
Assay [2] concerns NCI-H226 lung.
Assay [3] has as its system NCI-H322M lung.
The test system of assay [4] is HOP-62 NSCLC.
Assay [5] has as its system NCI-H460 lung.
Assay [6] relates to HOP-92 NSCLC.
Assay [7] relates to NCI-H522 lung.
Assay [8] deals with A549/ATCC NSCLC.
Assay [9] deals with 786-0 renal.
Assay [10] concerns COLO 205 colon.
Assay [11] deals with DU-145 prostate.
Assay [12] relates to K-562 leukemia.
Assay [13] relates to MALME-3M melanoma.
Assay [14] deals with MDA-MB-231 breast.
For assay [15], the system named is RXF 393 renal.
In assay [16] the test system is SF-268 CNS.
Assay [17] concerns SF-295 CNS.
The test system of assay [18] is SF-539 CNS.
Assay [19] concerns UACC-257 melanoma.
Assay [20] has as its system M14 melanoma.

As for `Cc1ccc(C(=O)CSc2nnc(-c3ccc(-c4ccc(Cl)cc4)nc3C)o2)cc1`, the growth in assay [1] was 93%; in [2], 88.6%; in assay [3] it was 95.8%; in [4], 92.5%; in assay [5], 107%; in assay [6], 88%. Also, the growth is 91.7% in [7]; 106% in [8]; 104% in assay [9]; 117% in assay [10]; 115% in [11]; 101% in assay [12]. Besides, the growth in assay [13] is 96.1%; in assay [14], 92.6%; in assay [15], 119%; in assay [16] it was 105%; in assay [17], 92.5%; in assay [18], 97.6%. Besides, the growth in assay [19] was 118%; in [20] it was 98.2%.

For the molecule `COc1ccc2[nH]cc(-c3nc(N)nnc3-c3cn(C)c4ccc(Br)cc34)c2c1`, the growth is 43.9% in assay [1]; 34.7% in assay [2]; 53.7% in [3]; 38.9% in [4]; 15.1% in assay [5]; 44% in assay [6]. Besides, the growth in [7] was 7.41% (active); in assay [8], 35.6%; in [9], 24.1%; in assay [10], 20%; in assay [11], 48.8%; in assay [12] it was 5.19% (active). For the same molecule, the growth in assay [13] is 42.2%; in assay [14] it was 48.1%; in assay [15] it was 5.35% (active); in assay [16] it was 39.4%; in assay [17] it was 20.1%; in assay [18], 18.1%. The growth in assay [19] was 46.8%; in assay [20] it was 5.3% (active).

With `Clc1cccc(/C=N/Nc2nc(N/N=C/c3cccc(Cl)c3)nc(N3CCCCC3)n2)c1`, the growth was 97.8% in assay [1]; 82% in [2]; 101% in [3]; 104% in assay [4]; 96.5% in assay [5]; 108% in [6]. Besides, the growth was 88.3% in assay [7]; 86.3% in assay [8]; 95.2% in [9]; 102% in assay [10]; 94.6% in assay [11]; 83% in assay [12]. In addition, the growth is 109% in assay [13]; 116% in assay [14]; 93.4% in assay [15]; 92% in assay [16]; 93% in assay [17]; 105% in [18]. For the same molecule, the figures for the growth in [19] and in assay [20] were 111% and 95.3%, respectively.

`COc1cc(/C=N\NC(=O)c2ccc3nc(-c4ccc(Br)cc4)[nH]c3c2)cc(OC)c1OC`: the growth in [1] was 40.2%; in assay [2], 48.7%; in assay [3] it was 76.8%; in [4], 72.6%; in assay [5] it was 42.3%; in assay [6], 34.4%. Further, the growth in [7] is 45.4%; in assay [8] it was 72.5%; in assay [9] it was 38.4%; in assay [10] it was 32.5%; in [11] it was 65.6%; in [12], 22.5%. The growth was 23.4% in [13]; 101% in assay [14]; 9.72% (active) in assay [15]; 51.7% in assay [16]; 32.5% in assay [17]; 32.6% in assay [18]. Besides, the growth is 33.1% in [19] and 38.3% in assay [20].

For `COc1ccc(/C(=N\N=C(N)N)c2ccc(Cl)cc2)cc1OC`, the growth is 87.2% in assay [1]; 88.6% in [2]; 79.6% in [3]; 69.1% in assay [4]; 78% in assay [5]; -0.241% (active) in assay [6]. The growth is 74.3% in assay [7]; 76.1% in [8]; 59.2% in [9]; 80% in [10]; 90.3% in assay [11]; 49.6% in assay [12]. Further, the growth was 90% in assay [13]; 71% in assay [14]; 54.3% in assay [15]; 59.9% in assay [16]; 71.8% in assay [17]; 83% in assay [18]. The values for the growth in assay [19] and in assay [20] were 90.2% and 65.5%, respectively.

As to `COC(=O)c1cccc(NC2=CC(=O)C(C)=C(C)C2=O)c1`, the growth in assay [1] was 63.9%; in [2] it was 95%; in [3], 104%; in assay [4], 97.4%; in assay [5] it was 104%; in [6], 123%. In addition, the growth in assay [7] is 93.6%; in assay [8], 109%; in assay [9], 101%; in assay [10], 114%; in [11], 108%; in assay [12] it was 69.3%. The growth in assay [13] is 97.9%; in assay [14], 76.4%; in assay [15], 94.2%; in assay [16], 97.3%; in [17], 115%; in assay [18], 97.2%. The growth in [19] is 86.9%; in [20], 108%.

Regarding `O=C(/C=C/c1ccccc1Cl)Nc1ncc(Cc2cc(Cl)ccc2Cl)s1`, the growth in assay [1] was 50.9%; in [2] it was 39.4%; in assay [3] it was 48.5%; in assay [4] it was 22%; in assay [5], 8.08% (active); in [6], 35.4%. Besides, the growth in assay [7] is 12.3%; in [8] it was 40%; in assay [9] it was 33.3%; in assay [10] it was 5.37% (active); in assay [11], 30.7%; in assay [12] it was 12.9%. In addition, the growth in assay [13] is 39.7%; in assay [14], 49.4%; in [15] it was 17.2%; in [16], 43.9%; in assay [17], 14.7%; in assay [18] it was 1.2% (active). Moreover, the growth in assay [19] was 61.5%; in [20] it was 18.2%.

Take `CCc1cc(O)ccc1Nc1cc(-c2ccc(-n3cccn3)cc2)[nH]n1`: the growth was 74.7% in assay [1]; 87.3% in [2]; 64% in assay [3]; 37% in assay [4]; 45% in assay [5]; 139% in assay [6]. The growth in assay [7] is 38%; in [8], 56.2%; in assay [9], 84.9%; in assay [10] it was 49.8%; in assay [11], 71.5%; in assay [12], 18.9%. For the same molecule, the growth in assay [13] is 110%; in assay [14], 92.9%; in assay [15], 108%; in [16], 66%; in assay [17], 36.5%; in assay [18] it was 79.4%. The figures for the growth in [19] and in [20] were 70% and 47.4%, respectively.

For `O=C(CSc1nnc(-c2cccs2)n1-c1ccccc1)Nc1ccccc1F`, the growth in assay [1] was 90.8%; in assay [2], 96.3%; in [3], 103%; in assay [4] it was 76.9%; in assay [5], 96.6%; in assay [6], 93%. In addition, the growth in [7] is 55%; in assay [8] it was 89.6%; in [9], 99.4%; in [10], 70.8%; in assay [11] it was 102%; in assay [12], 26.6%. Moreover, the growth is 70.2% in assay [13]; 86.5% in assay [14]; 90.7% in assay [15]; 93.7% in [16]; 83.2% in assay [17]; 87.9% in assay [18]. In addition, the growth in assay [19] was 95.3%; in assay [20], 74.7%.

As for `COC(=O)CCSC1=C(C)C(=O)c2ccccc2C1=O`, the growth in assay [1] was 71.3%; in assay [2], 86.7%; in assay [3] it was 99%; in assay [4], 107%; in assay [5] it was 101%; in assay [6], 88.6%. Moreover, the growth is 62.4% in assay [7]; 106% in [8]; 103% in assay [9]; 120% in assay [10]; 111% in [11]; 38.4% in assay [12]. Moreover, the growth in [13] was 104%; in [14], 75.6%; in [15] it was 87.3%; in assay [16], 97.4%; in assay [17] it was 102%; in assay [18], 78.6%. The growth in assay [19] was 106%; in [20], 107%.

Take `COc1ccc(-c2c3c(cn2Cc2cccc(OC)c2)-c2oncc2CCC3)cc1`: the growth is 105% in assay [1]; 85% in assay [2]; 103% in assay [3]; 102% in [4]; 98.9% in [5]; 74.2% in [6]. For the same molecule, the growth in assay [7] is 96.3%; in assay [8] it was 98.9%; in assay [9], 103%; in assay [10] it was 95.2%; in [11] it was 101%; in [12], 85.6%. Further, the growth is 95.6% in assay [13]; 101% in assay [14]; 111% in [15]; 99.5% in assay [16]; 97% in [17]; 97.8% in assay [18]. Moreover, the growth in [19] was 96.6%; in assay [20], 91.6%.

As to `Cc1ccc(NC(=O)/C=C/c2ccc(OCCCOc3ccc4c(C)cc(=O)oc4c3)cc2)cc1`, the growth in assay [1] was 75.1%; in assay [2] it was 56.8%; in [3] it was 37.8%; in [4], 48.5%; in [5] it was 38.8%; in assay [6], 35.7%. Besides, the growth in [7] is 51.9%; in assay [8] it was 82.9%; in assay [9], 44.3%; in assay [10], 82.2%; in assay [11] it was 60.6%; in assay [12], 90.7%. The growth in [13] is 44.8%; in [14], 54.6%; in assay [15], 44.1%; in [16] it was 39.1%; in assay [17], 50.1%; in assay [18] it was 57.8%. Further, the growth in [19] is 69.8%; in assay [20] it was 88.3%.

With `CC[C@]12C=CCN3CC[C@@]4(c5ccc(OC)cc5N(C)[C@H]4[C@@](O)(C(=O)OC)[C@@H]1OC(=O)CCN1CCc4ccccc4C1)[C@@H]32`, the growth is 81.9% in assay [1]; 98.9% in assay [2]; 96.1% in [3]; 87.5% in [4]; 96.8% in assay [5]; 40.1% in [6]. Further, the growth is 101% in [7]; 87.8% in assay [8]; 92.7% in assay [9]; 74.3% in [10]; 106% in assay [11]; 75.4% in [12]. Moreover, the growth in [13] was 89.2%; in [14], 84.9%; in assay [15], -95.9% (active); in assay [16], 85.2%; in assay [17] it was 104%; in assay [18], 95.9%. For the same molecule, the growth in [19] is 100%; in assay [20], 98.2%.

On to `C/C(=N\NC(=O)/C=C/CC(=O)O)c1nnn(-c2ccc([N+](=O)[O-])cc2)c1C`, for which the growth in [1] was 97.8%; in assay [2], 96.9%; in [3], 99.1%; in [4], 104%; in assay [5] it was 111%; in assay [6] it was 74.3%. The growth is 98.6% in [7]; 102% in assay [8]; 101% in assay [9]; 108% in assay [10]; 104% in [11]; 103% in assay [12]. In addition, the growth in assay [13] is 97.9%; in assay [14], 104%; in assay [15] it was 106%; in assay [16] it was 96.9%; in assay [17], 97%; in assay [18], 100%. The results for the growth in [19] and in [20] were 105% and 103%, respectively.

For `CCc1cc2c(cc1Cl)nc1c(=O)[nH]c(=O)nc-1n2CCOCC(C)C`, the growth in assay [1] was 67.7%; in [2], 39.4%; in [3], 54.9%; in assay [4], 100%; in [5], 49.3%; in assay [6] it was 126%. Further, the growth was 55.6% in assay [7]; 67.1% in assay [8]; 70.3% in [9]; 21.3% in assay [10]; 95% in assay [11]; 42.1% in [12]. In addition, the growth is 2.24% (active) in assay [13]; 55.8% in assay [14]; 80.5% in [15]; 80% in assay [16]; 60% in assay [17]; 79.3% in assay [18]. In addition, the growth is 36.6% in assay [19] and 49.4% in [20].
